Ten compounds from PubChem BioAssay (NCATS) can be followed below.

Records with an inconclusive call do not appear. Some of the results follow. Activity calls are given as the source filed them. Unless noted, the call rests on the fitted dose curve; in most records, active means well fitted curve in the direction sought with a large enough effect; inconclusive means small, poorly fitted or top-dose-only effect, or another doubt; inactive means no such curve, though single readings can be large; an effect the other way counts as inactive or inconclusive.

In experiment [1] the target is Peroxisome proliferator-activated receptor gamma (Homo sapiens) (UniProt P37231). Kind of experiment: qHTS assay for small molecule agonists of peroxisome proliferator-activated receptor gamma signaling (AID 588536; active means well fitted curve in the direction sought with a large enough effect in the signal ratio, with a control signal flat, not every such curve was filed as active; the % refers to the signal ratio;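 further: 0% = DMSO basal wells and 100% = rosiglitazone at 2 µM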). A digest of the protocol:
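GeneBLAzer PPAR-gamma-UAS-bla HEK293 cells in 1% charcoal/dextran-treated FBS medium were treated 16 h at 37 C with compounds. Beta-lactamase activity was read by CCF4 ratio (460/530 nm). Response was normalized to 2 uM rosiglitazone (100%) and DMSO, then Hill-fitted for EC50 and efficacy.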
A general note: qHTS replaces the single test concentration by a dilution series.

Experiment [2] is described as follows: qHTS assay for small molecule agonists of retinoid X receptor alpha signaling (AID 588544; calls by dose curve;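 on activation: 0% = DMSO basal wells and 100% = reference agonist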). The following applies: HEK293T RXRa-UAS-bla, beta-lactamase reporter, 18 h; 530 nm emission.
The target in experiment [3] is Retinoic acid receptor RXR-alpha (Homo sapiens) (UniProt P19793). The description is as above.
A short description of experiment [4]: qHTS assay for small molecule antagonists of retinoid X receptor alpha signaling (AID 588546; active means well fitted inhibition curve with a large enough effect in the signal ratio, with a control signal flat, not every such curve was filed as active; the % refers to the signal ratio; further: potency means the concentration at half of the fitted maximal effect;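 on max response: cells stimulated with 9-cis-retinoic acid as agonist; on the % scale 0 is the no-effect control and ±100 the full control effect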). The following applies: HEK293T RXRa-UAS-bla, beta-lactamase ratio, antagonist mode; measured here: W530 green channel, cytotoxicity proxy. A digest of the protocol:
(§1)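 Beta-lactamase reporter inhibition, read as CCF4 fluorescence ratio (ex 405, em 460/530 nm) after 2 h at RT. HEK293T UAS-bla cells, 2500/well, were stimulated with 9-cis-RA at 500 or 100 nM final alongside test compound for 18 h at 37 C.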

Experiment [5] has as its target Retinoic acid receptor RXR-alpha (Homo sapiens) (UniProt P19793). The experiment is described as above. The following applies: HEK293T RXRa-UAS-bla, beta-lactamase ratio, antagonist mode. The gist of the method:
as §1

Experiment [6] concerns the target Thyroid hormone receptor beta (Homo sapiens) (UniProt P10828). Description: qHTS assay for small molecule antagonists of thyroid hormone receptor beta signaling (AID 588547; active means well fitted inhibition curve with a large enough effect in the signal ratio, with a control signal flat, not every such curve was filed as active; the % refers to the signal ratio;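 further: cells stimulated with 0.4 nM T3 agonist during compound exposure; series mostly up to about 77 µM; on the % scale 0 is the no-effect control and ±100 the full control effect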). The following applies: TR-UAS-bla HEK293, beta-lactamase ratio, antagonist mode, 18 h. A digest of the protocol: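 TR-UAS-bla GripTite HEK293 cells in 2% charcoal/dextran FBS medium were preincubated 4 h at 37 C, given compound (0.59 nM to 92 uM) plus 0.4 nM T3 (final) for 18 h, then CCF4 for 2 h at RT; Hill fit gave IC50.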

Experiment [7] in a line: qHTS assay for small molecule activators of the nuclear factor-kappa B (NF-kB) signaling pathway (AID 651749; active means well fitted activation curve with a large enough effect in the signal ratio; the % refers to the signal ratio; further: series mostly up to about 77 µM; % of control where 0% means no effect). The following applies: NF-kB-bla ME-180 cells, beta-lactamase FRET ratio, 16 h; activation: stronger effect = higher value. The gist of the method: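 Screening used 2,000 ME-180 reporter cells per well exposed to pinned compound (23 nL) or DMSO; after 16 hr at 37C, beta-lactamase expression under NF-kB control was assessed through FRET.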

Experiment [8] can be described thus: qHTS assay for small molecule agonists of the antioxidant response element (ARE) signaling pathway measured by Nrf2-dependant transcriptional activity - cell viability counter screen (AID 720653; active means well fitted curve in the direction sought with a large enough effect in the repeat runs; an effect the other way counts as inactive or inconclusive; further: on the % scale 0 is the no-effect control and ±100 the full control effect). The following applies: ARE-bla HepG2 viability, CellTiter-Glo ATP luminescence, 16 h; max response: stronger effect = lower value. The gist of the method:
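ARE-bla HepG2 cells (2,000/well) rested 5 hrs at 37C/5% CO2, then exposed to compounds in DMSO for 16 hrs. Viability was read in the same wells as intracellular ATP by luminescence, 30 min at room temperature after reagent addition.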

Experiment [9] addresses Vitamin D3 receptor (Homo sapiens) (UniProt P11473). Description: qHTS assay for small molecule antagonists of vitamin D receptor signaling (AID 588541; calls by dose curve;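 further: receptor activated by calcitriol during compound treatment; series mostly up to about 77 µM; on the % scale 0 is the no-effect control and ±100 the full control effect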). The gist of the method: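 VDR-UAS-bla HEK293T cells (2000/well, 2% charcoal-stripped FBS) were treated with titrated compounds plus 1-alpha,25-dihydroxyvitamin D3 (50 nM or 3 nM final) for 16 h at 37 C. CCF4 beta-lactamase fluorescence was read; Hill fits gave IC50.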

Experiment [10] has the same target. Description: qHTS assay for small molecule agonists of vitamin D receptor signaling (AID 588543; calls by dose curve;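 further: 0% = DMSO basal and 100% = reference agonist control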). A digest of the protocol:
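VDR-UAS-bla HEK293T cells, 2000/well, 2% charcoal-stripped FBS; compound titration 16 h at 37 C; CCF4 beta-lactamase ratio read. Normalized to 50 nM 1-alpha,25-dihydroxyvitamin D3 (100%) and DMSO; Hill fit gives EC50, efficacy.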

Experiment [11] in a line: qHTS assay for small molecule agonists of the antioxidant response element (ARE) signaling pathway (AID 651741; active means well fitted activation curve with a large enough effect in the signal ratio; the % refers to the signal ratio; further: potency means the concentration at half of the fitted maximal effect). A digest of the protocol:
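Compounds in DMSO are pinned onto HepG2 ARE-bla cells (2,000/well) that were preincubated 5 h; plates stay 16 h at 37 C, then beta-lactamase activity is detected with LiveBLAzer B/G substrate by fluorescence.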

The target of experiment [12] is Nuclear receptor subfamily 1 group I member 2 (Rattus norvegicus) (UniProt Q9R1A7). Kind of experiment: qHTS assay for small molecule activators of the rat pregnane X receptor (rPXR) signaling pathway (AID 651751; call rule not given here; further: 0% is about no effect). The settings on record: rPXR reporter cells, luciferase (One-Glo), 24 h.
The nature of experiment [13]: qHTS assay for small molecule activators of the human pregnane X receptor (PXR) signaling pathway (AID 720659; call rule not given here; further: 0% is about no effect).
Experiment [14] has as its target Vitamin D3 receptor (Homo sapiens) (UniProt P11473). Description: qHTS for Inhibitors of the vitamin D receptor (VDR): Hit Validation using a Fluorescein Assay (AID 602200). Further: potency means the concentration at half of the fitted maximal effect. The settings on record: VDR-coactivator binding, fluorescein fluorescence polarization. The gist of the method: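 Fluorescence polarization (Ex 495 nm/Em 520 nm) read after 2 h at room temperature, reporting disruption of binding between 1.5 uM VDR-LBD, liganded by 5 uM LG19078, and 5 nM fluorescein-labelled SRC2-3 coactivator peptide (final concentrations).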

For experiment [15], the target named is Flap endonuclease 1 (Homo sapiens) (UniProt P39748). Kind of experiment: qHTS Assay for the Inhibitors of FEN1: Confirmatory Assay for Cherry-picked Compounds (AID 720498). Further: potency means the concentration at half of the fitted maximal effect; nearly all actives have a fitted effect of over 60% in size. The following applies: FEN1 flap cleavage, TAMRA/BHQ2 fluorogenic DNA substrate. The gist of the method:
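FEN1 at 10 nM was preincubated with compound for 15 min at room temperature, then 50 nM (final) double-flap DNA substrate was added. TAMRA fluorescence released from the BHQ-2-quenched flap was read at 0 and 15 min (ex 525/em 598 nm).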

Experiment [16] concerns the target DNA polymerase eta (Homo sapiens) (UniProt Q9Y253). Kind of experiment: qHTS for Inhibitors of Polymerase Eta: Confirmatory Assay for Cherry-picked Compounds (AID 720502). Further: potency means the concentration at half of the fitted maximal effect. The following applies: Pol eta primer extension, TAMRA/BHQ fluorescence, 10 min. The gist of the method: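 Readout: TAMRA dequenching, ex 525/em 598 nm, read at 0 and 10 min. Enzyme: 10 nM human Pol eta, preincubated with compound 15 min RT. Substrate: 50 nM final annealed primer/reporter/template duplex.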

The nature of experiment [17]: qHTS for Inhibitors of the vitamin D receptor (VDR): Hit Validation using a Cytotoxicity Assay (AID 602204).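 Further: plate controls were DMSO for no effect and high-concentration cycloheximide for full effect; nearly all actives have a fitted effect of over 75% in size.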 The gist of the method: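 Using cycloheximide at high concentration as positive control and DMSO as negative, cells plated at 20,000 per well (4 h) are exposed to compounds for 18 h; ATP luminescence is read after 30 min.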
Experiment [18] addresses Bifunctional 3'-5' exonuclease/ATP-dependent helicase WRN (Homo sapiens) (UniProt Q14191). Description: qHTS for Inhibitors of WRN Helicase: Confirmatory Assay for Cherry-picked Compounds. (AID 720497). Further: series mostly up to about 57 µM; nearly all actives have a fitted effect of over 65% in size. The gist of the method:
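WRN (20 nM) was preincubated 15 min at RT with compound, then started with 100 nM forked duplex oligonucleotide and 2 mM ATP. Unwinding was read kinetically by red fluorescence (ex 525/em 598 nm), normalized to enzyme-free and uninhibited controls.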

The nature of experiment [19]: qHTS for Inhibitors of WRN Helicase: Thiazole Orange DNA Binding Counterscreen (AID 720499).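 Further: drop in dye fluorescence marks compound binding to DNA; on the % scale 0 is the no-effect control and ±100 the full control effect; nearly all actives have a fitted effect of over 60% in size.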 The gist of the method:
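Thiazole orange displacement counterscreen: compounds added to 50 nM unlabeled DNA with 100 nM ThO. Fluorescence (ex 480, em 530 nm) read after 15 min at room temperature; activity flags nonspecific DNA binding.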

In experiment [20] the target is RecQ-like DNA helicase BLM (Homo sapiens) (UniProt P54132). Description: qHTS for Inhibitors of WRN Helicase: BLM Helicase Counterscreen for WRN Inhibitors (AID 720503).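 Further: plate controls were DMSO vehicle for no effect and enzyme-free control wells for full effect; nearly all actives have a fitted effect of over 60% in size.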 The gist of the method: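 BLM at 1 nM was preincubated with compound for 15 min at room temperature in 25 mM Tris-HCl pH 8.0, 50 mM NaCl, 2 mM MgCl2, 1 mM DTT and 0.01% Tween-20. Unwinding was started with 100 nM DNA and 2 mM ATP (final). Fluorescence (ex 525/em 598 nm) was read twice, 15 min apart, and normalized to enzyme-free and DMSO controls.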

Experiment [21] is described as follows: S16 Schwann cell viability assay (CellTiter-Glo assay) (AID 624031). Further: potency means the concentration at half of the fitted maximal effect; nearly all actives have a fitted effect of over 70% in size. The gist of the method:
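This viability control uses native rat S16 Schwann cells grown in DMEM plus 10% FBS. After a 24 h compound treatment at 37 °C, CellTiter-Glo luminescence reports ATP content, scaled against DMSO-treated and cell-free wells.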
A general note: Cellular ATP, detected with luciferase, serves as a proxy for viable cell number.

Sequence of Vitamin D3 receptor (Homo sapiens) (P11473 whole entry, looked up, the tested form may be a part): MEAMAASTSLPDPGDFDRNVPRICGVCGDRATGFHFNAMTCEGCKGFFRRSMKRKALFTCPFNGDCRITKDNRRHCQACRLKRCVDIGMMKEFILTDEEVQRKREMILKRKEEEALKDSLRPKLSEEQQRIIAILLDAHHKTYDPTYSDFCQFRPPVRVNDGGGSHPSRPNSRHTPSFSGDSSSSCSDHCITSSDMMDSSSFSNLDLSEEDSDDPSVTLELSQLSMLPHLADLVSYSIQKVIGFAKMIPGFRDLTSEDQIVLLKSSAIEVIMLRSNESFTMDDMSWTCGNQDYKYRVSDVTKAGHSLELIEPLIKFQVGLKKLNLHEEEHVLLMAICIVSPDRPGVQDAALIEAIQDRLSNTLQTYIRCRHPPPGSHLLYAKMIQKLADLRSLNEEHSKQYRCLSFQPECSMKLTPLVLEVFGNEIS
Sequence of Retinoic acid receptor RXR-alpha (Homo sapiens) (P19793 whole entry, looked up): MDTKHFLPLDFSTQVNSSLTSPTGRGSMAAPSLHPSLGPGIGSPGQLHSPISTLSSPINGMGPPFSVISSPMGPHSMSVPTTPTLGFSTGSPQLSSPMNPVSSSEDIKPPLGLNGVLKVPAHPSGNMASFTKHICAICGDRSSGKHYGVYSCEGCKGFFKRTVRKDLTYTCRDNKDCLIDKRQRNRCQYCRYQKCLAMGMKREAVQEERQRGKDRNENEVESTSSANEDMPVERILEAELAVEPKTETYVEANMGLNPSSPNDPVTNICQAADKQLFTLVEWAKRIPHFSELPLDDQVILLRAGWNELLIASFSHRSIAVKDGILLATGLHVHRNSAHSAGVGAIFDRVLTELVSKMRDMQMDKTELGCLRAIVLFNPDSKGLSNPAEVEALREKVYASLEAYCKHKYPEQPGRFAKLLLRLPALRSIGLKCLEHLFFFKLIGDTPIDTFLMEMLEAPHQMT
Sequence of Nuclear receptor subfamily 1 group I member 2 (Rattus norvegicus) (Q9R1A7 whole entry, looked up): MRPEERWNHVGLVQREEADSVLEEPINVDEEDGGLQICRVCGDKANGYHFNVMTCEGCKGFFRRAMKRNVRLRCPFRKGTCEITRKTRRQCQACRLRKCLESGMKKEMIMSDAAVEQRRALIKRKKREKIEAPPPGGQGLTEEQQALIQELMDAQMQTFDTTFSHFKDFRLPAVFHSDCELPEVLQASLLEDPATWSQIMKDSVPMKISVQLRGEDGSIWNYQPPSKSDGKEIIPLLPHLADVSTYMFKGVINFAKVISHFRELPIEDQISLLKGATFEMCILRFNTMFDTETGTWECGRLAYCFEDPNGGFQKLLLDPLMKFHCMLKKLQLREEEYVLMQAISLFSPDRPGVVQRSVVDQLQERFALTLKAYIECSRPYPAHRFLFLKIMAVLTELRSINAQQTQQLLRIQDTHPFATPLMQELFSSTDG
Sequence of Thyroid hormone receptor beta (Homo sapiens) (P10828 whole entry, looked up): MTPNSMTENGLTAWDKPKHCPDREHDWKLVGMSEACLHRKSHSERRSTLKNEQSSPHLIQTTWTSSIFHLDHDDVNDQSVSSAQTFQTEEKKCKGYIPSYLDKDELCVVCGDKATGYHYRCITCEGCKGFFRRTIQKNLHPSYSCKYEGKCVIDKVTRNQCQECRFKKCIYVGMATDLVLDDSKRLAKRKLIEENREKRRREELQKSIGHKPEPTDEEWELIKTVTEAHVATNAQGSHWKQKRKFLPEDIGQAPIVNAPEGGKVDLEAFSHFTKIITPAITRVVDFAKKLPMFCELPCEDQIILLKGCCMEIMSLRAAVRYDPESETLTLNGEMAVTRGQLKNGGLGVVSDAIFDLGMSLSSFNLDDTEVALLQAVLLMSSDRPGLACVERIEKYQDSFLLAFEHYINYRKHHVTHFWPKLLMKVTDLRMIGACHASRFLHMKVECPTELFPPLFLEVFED
Sequence of Peroxisome proliferator-activated receptor gamma (Homo sapiens) (P37231 whole entry, looked up): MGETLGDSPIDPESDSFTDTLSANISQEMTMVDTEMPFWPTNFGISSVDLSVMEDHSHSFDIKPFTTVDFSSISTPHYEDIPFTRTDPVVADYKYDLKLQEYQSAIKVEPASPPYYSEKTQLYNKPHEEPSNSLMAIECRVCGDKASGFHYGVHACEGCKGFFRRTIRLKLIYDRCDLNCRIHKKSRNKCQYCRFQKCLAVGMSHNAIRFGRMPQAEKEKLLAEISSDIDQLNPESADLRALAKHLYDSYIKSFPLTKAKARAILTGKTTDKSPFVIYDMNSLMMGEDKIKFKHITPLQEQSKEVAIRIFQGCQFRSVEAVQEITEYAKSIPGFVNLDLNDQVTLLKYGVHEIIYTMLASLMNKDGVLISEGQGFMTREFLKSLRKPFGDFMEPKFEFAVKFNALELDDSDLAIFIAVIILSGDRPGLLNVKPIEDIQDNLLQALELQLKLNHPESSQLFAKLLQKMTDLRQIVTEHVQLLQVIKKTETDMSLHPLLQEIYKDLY
Sequence of Bifunctional 3'-5' exonuclease/ATP-dependent helicase WRN (Homo sapiens) (Q14191 whole entry, looked up): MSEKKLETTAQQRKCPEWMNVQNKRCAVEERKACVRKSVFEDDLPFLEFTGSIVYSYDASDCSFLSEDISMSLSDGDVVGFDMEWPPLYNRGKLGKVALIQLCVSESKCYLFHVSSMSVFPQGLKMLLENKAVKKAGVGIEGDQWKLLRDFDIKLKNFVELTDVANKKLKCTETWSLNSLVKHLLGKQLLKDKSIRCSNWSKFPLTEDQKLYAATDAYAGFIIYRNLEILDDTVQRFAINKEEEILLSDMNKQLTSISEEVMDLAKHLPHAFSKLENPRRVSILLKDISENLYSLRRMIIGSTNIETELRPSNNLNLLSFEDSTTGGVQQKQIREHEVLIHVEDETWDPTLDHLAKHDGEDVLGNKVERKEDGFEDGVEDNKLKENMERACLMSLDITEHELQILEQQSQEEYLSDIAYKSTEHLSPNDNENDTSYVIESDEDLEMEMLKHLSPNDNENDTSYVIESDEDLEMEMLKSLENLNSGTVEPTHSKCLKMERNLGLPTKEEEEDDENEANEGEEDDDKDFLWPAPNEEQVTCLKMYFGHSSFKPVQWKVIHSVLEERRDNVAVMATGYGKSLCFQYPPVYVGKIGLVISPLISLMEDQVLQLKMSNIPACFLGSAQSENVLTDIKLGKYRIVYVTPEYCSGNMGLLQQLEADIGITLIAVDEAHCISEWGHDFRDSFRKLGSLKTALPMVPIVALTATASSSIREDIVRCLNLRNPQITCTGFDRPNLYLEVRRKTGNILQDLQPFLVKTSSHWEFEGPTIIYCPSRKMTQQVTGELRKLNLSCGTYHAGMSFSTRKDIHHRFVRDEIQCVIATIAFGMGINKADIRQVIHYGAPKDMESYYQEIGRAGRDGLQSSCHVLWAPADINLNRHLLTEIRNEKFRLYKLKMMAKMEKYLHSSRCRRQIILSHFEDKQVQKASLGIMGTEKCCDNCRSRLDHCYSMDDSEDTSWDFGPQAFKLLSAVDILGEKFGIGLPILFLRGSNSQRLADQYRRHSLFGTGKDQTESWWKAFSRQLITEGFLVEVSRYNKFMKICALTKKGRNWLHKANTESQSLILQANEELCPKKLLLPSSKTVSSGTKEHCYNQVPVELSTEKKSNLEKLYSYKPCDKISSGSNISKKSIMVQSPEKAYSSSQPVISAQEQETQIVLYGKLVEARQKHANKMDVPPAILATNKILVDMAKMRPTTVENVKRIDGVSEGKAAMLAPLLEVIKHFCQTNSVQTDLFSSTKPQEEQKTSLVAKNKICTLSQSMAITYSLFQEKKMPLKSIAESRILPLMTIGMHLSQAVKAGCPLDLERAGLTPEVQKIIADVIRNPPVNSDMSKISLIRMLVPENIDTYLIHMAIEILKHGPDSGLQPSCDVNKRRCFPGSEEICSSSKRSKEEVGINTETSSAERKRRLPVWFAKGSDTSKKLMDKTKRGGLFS
Sequence of DNA polymerase eta (Homo sapiens) (Q9Y253 whole entry, looked up): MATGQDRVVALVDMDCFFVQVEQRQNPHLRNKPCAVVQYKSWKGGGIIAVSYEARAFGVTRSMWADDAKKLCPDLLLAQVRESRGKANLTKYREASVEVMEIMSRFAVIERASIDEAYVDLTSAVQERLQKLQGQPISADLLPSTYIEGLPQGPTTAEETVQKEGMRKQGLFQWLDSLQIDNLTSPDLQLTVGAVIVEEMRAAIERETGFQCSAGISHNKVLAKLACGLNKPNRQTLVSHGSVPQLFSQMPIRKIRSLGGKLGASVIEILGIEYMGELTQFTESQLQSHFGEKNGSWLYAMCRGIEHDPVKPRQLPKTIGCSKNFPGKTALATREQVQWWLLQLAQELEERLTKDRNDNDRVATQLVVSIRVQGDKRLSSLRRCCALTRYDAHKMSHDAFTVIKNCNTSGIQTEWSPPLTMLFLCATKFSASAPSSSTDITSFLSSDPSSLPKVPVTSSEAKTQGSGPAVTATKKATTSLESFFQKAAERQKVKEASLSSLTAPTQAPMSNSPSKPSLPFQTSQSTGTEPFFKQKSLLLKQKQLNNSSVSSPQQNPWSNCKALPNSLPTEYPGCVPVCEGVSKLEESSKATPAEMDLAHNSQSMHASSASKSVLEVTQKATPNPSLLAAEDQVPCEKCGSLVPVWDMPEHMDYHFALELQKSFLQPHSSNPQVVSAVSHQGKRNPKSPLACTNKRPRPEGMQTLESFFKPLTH
Sequence of Flap endonuclease 1 (Homo sapiens) (P39748 whole entry, looked up): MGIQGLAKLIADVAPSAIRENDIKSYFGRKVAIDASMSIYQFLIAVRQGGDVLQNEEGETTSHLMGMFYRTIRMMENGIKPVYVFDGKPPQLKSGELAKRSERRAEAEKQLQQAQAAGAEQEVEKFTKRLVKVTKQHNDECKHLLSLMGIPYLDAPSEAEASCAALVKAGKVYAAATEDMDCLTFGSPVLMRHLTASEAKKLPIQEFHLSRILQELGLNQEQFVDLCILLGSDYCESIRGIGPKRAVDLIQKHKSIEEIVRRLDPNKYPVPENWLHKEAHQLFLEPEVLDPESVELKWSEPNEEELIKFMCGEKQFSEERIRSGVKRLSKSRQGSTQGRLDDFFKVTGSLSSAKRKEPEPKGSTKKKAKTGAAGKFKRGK

Turning to `CC(C)NC(=O)N1CC(=O)N(c2cc(Cl)cc(Cl)c2)C1=O`, the Potency entry in experiment [1] and in [3] was “inactive” throughout. Moreover, the max response was 21.2% in experiment [2], 11.6% in experiment [4], -6.64% (inactive) in experiment [5] and 1.07% (inactive) in experiment [8]. Further, the activity change % (negative = inhibition) in experiment [6] is 4.77% (inactive). Moreover, the activation in experiment [7] was -3.11% (inactive).
Regarding `ClC1=C(Cl)[C@]2(Cl)[C@H]3[C@H]([C@@H]4C=C[C@H]3C4)[C@]1(Cl)C2(Cl)Cl`, the Potency result in experiment [9] is “inactive”. The outcome in experiment [10] was inactive. In experiment [11], the Potency is 61.1 µM (active). For the same compound, the max response in experiment [8] was -24.6% (inactive); in [12], 7.41% (inactive).
For the compound `CON=C(C(=O)OC)c1ccccc1CO/N=C(\C)c1cccc(C(F)(F)F)c1`, the outcome in experiment [10] was inactive. Besides, the activation in experiment [7] was 3.5% (inactive). The max response in experiment [12] is -14.4% (inactive).
In the case of `N#CC(Br)(Br)C(N)=O`, the max response in [2] came to 6.67%. Moreover, the Potency entry in [3] was “inactive”. Also, in experiment [13], the compound was called inactive.
As to `CCOCn1c(-c2ccc(Cl)cc2)c(C#N)c(Br)c1C(F)(F)F`, in experiment [4], the max response is 0.12%. In addition, the Potency in [5] was 2.24 µM (active). Also, the outcome in experiment [13] was inactive.
With `O=C1NC(=O)N(c2ccccc2)C(=O)/C1=C/c1ccc([N+](=O)[O-])s1`, the results for the Potency in [14], in experiment [15] and in experiment [16] were 20 µM (active), 19 µM (active) and 30.1 µM (active), respectively.
Consider `Cc1ccnc(-n2c(C)cc(/C=C3\C(=O)NC(=S)N(C)C3=O)c2C)c1`, for which, in [17], the compound was classed as inactive.
Regarding `O=C(O)CCn1cc(C=C2C(=O)NC(=S)NC2=O)c(-c2cccc(Br)c2)n1`, the compound was classed as inactive in experiment [17], in [18], in experiment [19] and in experiment [20].
For `C=CCCC`, the Potency in experiment [11] is 66.8 µM (active).
Turning to `COc1cc(-c2ccc(-[n+]3nc(-c4ccccc4)nn3-c3ccc([N+](=O)[O-])cc3)c(OC)c2)ccc1-[n+]1nc(-c2ccccc2)nn1-c1ccc([N+](=O)[O-])cc1`, in [21], the Potency is 28.7 µM (active).
